Data reported in ChEMBL document CHEMBL1157539, “Thousands of chemical starting points for antimalarial lead identification” (Nature, 2010).

Key:
Assay type in all cases: functional
Plasmodium falciparum [1] = assay: GSK_TCMDC: Inhibition of Plasmodium falciparum 3D7 in whole red blood cells, using parasite LDH activity as an index of growth. Test compounds present at 2uM
Plasmodium falciparum [2] = assay: GSK_TCMDC: Inhibition of Plasmodium falciparum Dd2 in whole red blood cells, using parasite LDH activity as an index of growth. Test compounds present at 2uM
HepG2 = assay: GSK_TCMDC: Percent inhibition of human HepG2 cell line. Test compounds present at 10uM.

Compound | Inhibition (Plasmodium falciparum [1]) [%] | Inhibition (Plasmodium falciparum [2]) [%] | Inhibition (HepG2) [%]
COc1ccc2c(NN=Cc3ccccc3)ccnc2c1 | 100 | 98 | 18
Cc1cnc(CNCc2ccc(S(=O)(=O)Nc3ccc(Oc4cccc(Cl)c4)cc3)cc2)cn1.O=C(O)C(F)(F)F | 97 | 0 | 4
COc1ccc2nc(/N=C3\NC(c4ccccn4)(c4ccccn4)C(=O)N3C)[nH]c2c1 | 99 | 98 | 65
Cn1cncc1C(=O)Nc1ccc(-c2cccc(-c3nc4cc(F)ccc4[nH]3)c2)cc1 | 100 | 23 | 5
Cc1cc(Cl)ccc1NC(=O)NCCCCCN1CCC(c2c[nH]c3ccccc23)CC1 | 91 | 8 | 59
Cc1ccc2nc(C)n(C3CCN(C(=O)Cc4ccccc4C)CC3)c2c1 | 100 | 100 | 2
COc1ccc(-c2cc3ncn(CC(=O)N4CCN(c5cccc(OC)c5)CC4)c(=O)c3s2)cc1 | 84 | 26 | 49
COc1ccc(NC(=O)Nc2cc(C)nc3ccccc23)cc1Cl | 100 | 49 | 4
Cc1ccc(CNC(=O)c2cc3c(=O)n4ccccc4nc3n(CCCN3CCOCC3)c2=N)cc1 | 92 | 5 | 21
CCOc1cc(C)ccc1C1CCN(CCN2CCC(CNC(=O)c3ccc(-c4ccc(C(F)(F)F)cc4)cc3)CC2)CC1 | 98 | 89 | 53
Cl.N#CCc1ccc(Nc2nccc(Nc3ccc(Oc4ccccc4)cc3)n2)cc1 | 98 | 47 | 0
